Outcome and AC50 data for 35 molecules are collected here from PubChem BioAssay (EPA / NIEHS).

Assay [1] in a line: ACEA_ER_80hr: ACEA Biosciences xCELLigence Real-Time Cell Analysis on Estrogen Receptor Agonism for Proliferation (AID 2282667; active = hit-call score of the fitted dose curve at least 0.9, where 1 is the maximum). The note with it: T47D proliferation, impedance (xCELLigence), 80 h. The gist of the method:
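Cell-growth kinetics were measured by impedance in T47D cells treated continuously with compound (top 100 uM final, 1:4 steps, 8 points). Activity at 80 h was scored as signal gain over the DMSO baseline.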

The nature of assay [2]: APR_HepG2_CellCycleArrest_24hr: Apredica 24-hour HepG2 Assay for Cell Cycle Arrest (AID 2282905).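 Note: cell cycle arrest scored as ratio of 2N to 4N nuclear DNA content.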 The note with it: imaging, actives raise or lower the signal. The gist of the method: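 Cell cycle arrest is scored from nuclear DNA content measured by high-content imaging of Hoechst 33342-stained HepG2 cells following 24-hour treatment at ten concentrations up to 200 uM, with DMSO as baseline.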

Assay [3] in a line: APR_HepG2_NuclearSize_24hr: Apredica 24-hour HepG2 Assay for Nuclear Size (AID 2282907). The note with it: high-content imaging, actives raise or lower the signal. The gist of the method:
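Compounds in DMSO (final 0.5%) were added to human HepG2 hepatoma cells at ten concentrations up to 200 uM for 24 hr. Fixed nuclei were stained with Hoechst 33342, and nuclear diameter was quantified from automated images.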

A short description of assay [4]: APR_HepG2_CellLoss_24hr: Apredica 24-hour HepG2 Assay for Cell Loss (AID 2282908). The note with it: high-content imaging. The gist of the method: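 Cell number is quantified by fluorescence imaging of Hoechst 33342-stained nuclei following dosing at 0.39–200 uM in 0.5% DMSO. Curves are fitted in both directions from the DMSO baseline.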
Assay [5] in a line: APR_HepG2_MicrotubuleCSK_24hr: Apredica 24-hour HepG2 Assay for Microtubule CSK Stabilty (AID 2282909). The note with it: HepG2 microtubule cytoskeleton imaging, actives raise or lower the signal. The gist of the method: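 Steps: dose HepG2 for 24 h (0.39–200 uM, 0.5% DMSO); fix 30 min in 3.7% formaldehyde at room temperature; permeabilize; stain alpha-tubulin 60 min; image microtubule cytoskeleton at 20x. Signal change fitted in both directions relative to DMSO.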

The nature of assay [6]: APR_HepG2_MitoticArrest_24hr: Apredica 24-hour HepG2 Assay for Mitotic Arrest (AID 2282910). The note with it: high-content imaging, actives raise or lower the signal. The gist of the method: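 HepG2 cells, 24 h exposure at 0.39-200 uM (10 concentrations, duplicate, 0.5% DMSO). Fixed, stained for phospho-histone H3 with Hoechst; imaged by high-content microscopy, bidirectional fit versus DMSO.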

Assay [7] is described as follows: APR_HepG2_MitoMembPot_24hr: Apredica 24-hour HepG2 Assay for Mitochondrial Membrane Potential (AID 2282911). The note with it: imaging, actives raise or lower the signal. The gist of the method: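 Human hepatoma HepG2 cultures received ten compound concentrations up to 200 uM for 24 hr. Membrane-potential dye signal, captured by automated fluorescence microscopy, was scored for gain or loss against DMSO controls.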

A short description of assay [8]: APR_HepG2_p53Act_24hr: Apredica 24-hour HepG2 Assay for p53 Activation (AID 2282913).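 Note: p53 protein immunofluorescence averaged per cell in HepG2 with Hoechst nuclei.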 The note with it: high-content imaging, actives raise or lower the signal. The gist of the method: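 Automated fluorescence imaging quantifies p53 immunostaining in HepG2 cells after a 24 hr exposure (0.39–200 uM, duplicate, 0.5% DMSO). Nuclei are located by Hoechst 33342 staining.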

A short description of assay [9]: APR_HepG2_CellCycleArrest_72hr: Apredica 72-hour HepG2 Assay for Cell Cycle Arrest (AID 2282914). The note with it: high-content imaging, actives raise or lower the signal. The gist of the method: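 Cell cycle arrest in HepG2 was scored from nuclear DNA content after 72 hr compound treatment (0.39–200 uM). Activity, either gain or loss, was fitted against the DMSO baseline.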

Assay [10] can be described thus: APR_HepG2_CellLoss_72hr: Apredica 72-hour HepG2 Assay for Cell Loss (AID 2282915). The note with it: high-content imaging. The gist of the method:
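HepG2 cells exposed 72 h to compound at 0.39–200 uM (10 concentrations, duplicate) in 0.5% DMSO. Fixed with 3.7% formaldehyde and Hoechst 33342-stained. Imaged at 20x; nuclear count gives cell number, fitted bidirectionally versus DMSO.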

Assay [11] is described as follows: APR_HepG2_P-H2AX_72hr: Apredica 72-hour HepG2 Assay for H2AX Phosphorylation (AID 2282916).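 Note: phospho-histone H2A.x immunostain intensity per cell marking DNA damage.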 The note with it: imaging, actives raise or lower the signal. The gist of the method: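 Following 72 hr treatment with 0.39–200 uM compound, HepG2 cells were formaldehyde-fixed, permeabilized and stained for phospho-H2A.x; signal was measured by high-content imaging and fitted bidirectionally against DMSO controls.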

The nature of assay [12]: APR_HepG2_MitoMembPot_72hr: Apredica 72-hour HepG2 Assay for Mitochondrial Membrane Potential (AID 2282917). The note with it: imaging, actives raise or lower the signal. The gist of the method:
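HepG2 cells dosed 72 hr with compound at 0.39–200 uM in duplicate, 0.5% v/v DMSO final. Mitochondria stained with 250 nM MitoTracker Red CMXRos for 30 min before formaldehyde fixation, imaged by high-content fluorescence; bidirectional fit versus DMSO.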

Assay [13] is described as follows: APR_HepG2_MitoticArrest_72hr: Apredica 72-hour HepG2 Assay for Mitotic Arrest (AID 2282918). The note with it: high-content imaging, actives raise or lower the signal. The gist of the method: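 Mitotic arrest in HepG2 is scored from phospho-histone H3 staining after 72 hr dosing across 0.39–200 uM, with DMSO at 0.5% v/v. Nuclei are identified by Hoechst 33342 and fluorescence intensity is quantified per cell.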

Assay [14] can be described thus: APR_HepG2_MicrotubuleCSK_72hr: Apredica 72-hour HepG2 Assay for Microtubule CSK Stabilty (AID 2282919). The note with it: HepG2 microtubule cytoskeleton, high-content imaging, actives raise or lower the signal. The gist of the method:
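HepG2 cells were exposed 72 hr to compound at 0.39–200 uM in duplicate (0.5% DMSO final), then fixed and permeabilized. Alpha-tubulin immunofluorescence was imaged by high-content microscopy, with bidirectional fitting against DMSO and taxol as positive control.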

Assay [15] is described as follows: APR_HepG2_P-H2AX_24hr: Apredica 24-hour HepG2 Assay for H2AX Phosphorylation (AID 2282920). The note with it: high-content imaging, actives raise or lower the signal. The gist of the method:
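Signal comes from a FITC-labeled secondary detecting phospho-histone H2A.x in fixed HepG2 cells, quantified by automated imaging at 20x. Dosing ran 24 hr across 0.39–200 uM with 0.5% v/v DMSO.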

Assay [16] in a line: APR_HepG2_StressKinase_72hr: Apredica 72-hour HepG2 Assay for Stress Kinase (AID 2282921). The note with it: HepG2 stress kinase (phospho-c-Jun) imaging, actives raise or lower the signal. The gist of the method:
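Fluorescence intensity of Cy3-tagged anti-phospho-c-Jun antibody, quantified per cell from Hoechst-defined nuclei across six images per well, served as the read-out following 72 h exposure (0.39–200 uM, 0.5% v/v DMSO).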

The nature of assay [17]: APR_HepG2_StressKinase_24hr: Apredica 24-hour HepG2 Assay for Stress Kinase (AID 2282922). The note with it: HepG2 stress kinase (phospho-c-Jun) imaging, actives raise or lower the signal. The gist of the method: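 HepG2 cells exposed 24 h to 0.39–200 uM compound in duplicate (0.5% v/v DMSO final). Cells fixed in 3.7% formaldehyde, permeabilized and immunostained for phospho-c-Jun; read by high-content fluorescence imaging, fitted bidirectionally against DMSO.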

Assay [18] in a line: APR_HepG2_p53Act_72hr: Apredica 72-hour HepG2 Assay for p53 Activation (AID 2282923).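 Note: average cellular p53 protein immunofluorescence intensity in HepG2 cells.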 The note with it: high-content imaging, actives raise or lower the signal. The gist of the method: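 HepG2 monolayers receive test compounds in duplicate at ten concentrations (0.39 through 200 uM) for 72 hr. They are then formaldehyde-fixed, antibody-labelled for p53, Hoechst-stained and imaged, with activity fitted bidirectionally versus DMSO.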

The nature of assay [19]: APR_HepG2_MitoMass_72hr: Apredica 72-hour HepG2 Assay for Mitochondrial Mass (AID 2282924).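 Note: MitoTracker Red CMXRos stain intensity per cell imaged as mitochondrial mass.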 The note with it: high-content imaging, actives raise or lower the signal. The gist of the method:
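HepG2 cells dosed 72 hr at 0.39–200 uM (0.5% DMSO), in duplicate. MitoTracker Red CMXRos 250 nM loaded 30 min before formaldehyde fixation; high-content fluorescence imaging, bidirectional fit versus DMSO.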

Assay [20] is described as follows: APR_HepG2_NuclearSize_72hr: Apredica 72-hour HepG2 Assay for Nuclear Size (AID 2282925). The note with it: high-content imaging, actives raise or lower the signal. The gist of the method: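 HepG2 cells dosed 72 h at 0.39–200 uM (10 concentrations, duplicate) in 0.5% v/v DMSO final. Fixed, Hoechst 33342-stained nuclei imaged; nuclear diameter measured by automated image analysis. Bidirectional fit versus DMSO.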

Inconclusive results are not listed. Active and inactive are the calls of the source. Rule for the calls, unless noted: active = hit-call score of the fitted dose curve at least 0.9, where 1 is the maximum; inactive = score below 0.9.

With `O=C(Cc1ccccc1)c1ccccc1`, the molecule was classed as inactive in assay [1].

Take `CCc1ccccc1C`: in [1], the AC50 is 87.9 nM (active).

Regarding `O=C(Cl)c1ccc(Cl)cc1`, the molecule was called inactive in assay [1].

On to `c1cc[c]([Hg][c]2ccccc2)cc1`, for which the outcome in assay [1] was inactive.

Consider `COP(=S)(OC)Oc1cc(Cl)c(Br)cc1Cl`, for which, in assay [1], the molecule was classed as inactive.

With `CC(=O)C(Cl)C(=O)N(C)C` (stereo unspecified), the AC50 in assay [1] is 272 nM (active).

In the case of `O=S(=O)(c1ccc(Cl)cc1)c1ccc(Cl)cc1`, the molecule was classed as inactive in assay [1].

For `CCCCCCCCC(=O)NCc1ccc(O)c(OC)c1`, the molecule was called inactive in assay [1].

For the molecule `Cl/C=C\C[N+]12CN3CN(CN(C3)C1)C2`, the outcome in assay [1] was inactive.

For the molecule `C[C@]12CC[C@H](O)CC1=CC[C@@H]1[C@@H]2CC[C@]2(C)C(=O)CC[C@@H]12`, in [1], the AC50 was 983 nM (active).

For the molecule `CC(C)C1CCC(Cc2ccc(Cl)cc2)C1(O)Cn1cncn1` (stereo unspecified), the result in assay [1] was inactive.

On to `CC(=[OH+])/C=C(/C)[O-].CC(=[OH+])/C=C(/C)[O-].CC(=[OH+])/C=C(/C)[O-].[Fe]`, for which the call in assay [1] was inactive.

Turning to `BrCCBr`, the molecule was called inactive in assay [1].

For the molecule `COP(=S)(OC)Oc1ccc(S(=O)(=O)N(C)C)cc1`, in assay [1], the molecule was called inactive.

On to `CC(=O)C=C(C)C`, for which, in assay [1], the AC50 is 10800 nM (active).

For the molecule `Nc1cccc2ccccc12`, in assay [1], the result was inactive.

`CCOP(=S)(OCC)Oc1ccc(S(C)=O)cc1` (stereo unspecified): the result in assay [1] was inactive.

In the case of `CCC[CH2][Sn]([Cl])([Cl])[Cl]`, the result in assay [1] was inactive.

For the molecule `COC[C@H](C)N(C(=O)CCl)c1c(C)csc1C`, in assay [1], the call was inactive.

For the molecule `COc1cc(OC)nc(NC(=O)NS(=O)(=O)c2ncccc2C(=O)N(C)C)n1`, the molecule was classed as inactive in [1].

Consider `OCc1ccco1`, for which, in [1], the molecule was classed as inactive.

As for `CC(=O)c1cc(C(C)(C)C)cc2c1CCC2(C)C`, the call in [1] was inactive.

Consider `Cc1cc(=O)[nH]o1`, for which, in assay [1], the molecule was called inactive.

For `Clc1ccc(COC(Cn2ccnc2)c2ccc(Cl)cc2Cl)cc1` (stereo unspecified), the outcome in assay [1] was inactive.

For the molecule `C[C@@H](Oc1ccc(Cl)cc1Cl)C(=O)O`, the outcome in assay [1] was inactive.

As for `Nc1ccc(-c2ccc(N)c(Cl)c2)cc1Cl`, the molecule was called inactive in [1].

Turning to `NN=C(N)N`, the molecule was called inactive in assay [1].

Regarding `P.[In]`, in [1], the half-maximal activity concentration (AC50) was 101 nM (active).

As to `CC1CCCCC1NC(=O)Nc1ccccc1` (stereo unspecified), the molecule was called inactive in assay [1].

Consider `COP(=S)(OC)Oc1c(Cl)cc(C)cc1Cl`, for which the molecule was called inactive in assay [1].

On to `CCOC(=O)/C=C(C)/C=C/C[C@@H](C)CCCC(C)C`, for which the result in [1] was inactive.

As to `CCOP(=S)(OCC)Oc1nc(Cl)c(Cl)cc1Cl`, the molecule was called inactive in assay [1].

For `[O-][Cl+2]([O-])O`, the molecule was called inactive in assay [1].

Regarding `O=c1[nH]c(=O)[nH]c(=O)[nH]1`, the molecule was classed as inactive in assay [2], in assay [3], in assay [4], in [5], in [6] and in [8]. Further, the molecule was classed as inactive in [9], in [10], in [11], in assay [13], in assay [14] and in assay [15]. Further, the molecule was classed as inactive in assay [16], in assay [17], in assay [18], in assay [19] and in assay [20]. The AC50 was 61300 nM (active) in assay [7] and 99500 nM (active) in [12].

Turning to `CN(C)N=O`, the call in assay [2], in assay [3], in assay [4], in [5], in assay [6] and in assay [7] was inactive. For the same molecule, the call in assay [8], in assay [9], in assay [10], in assay [11], in assay [12] and in [13] was inactive. Also, the molecule was called inactive in [14], in assay [15], in [16], in [17], in assay [18] and in assay [19]. Also, the result in assay [20] was inactive.

Usually AC50 stands for the concentration at which the activity in the assay is half-maximal.
